# Data published in publication PMC8136818, “Evolving origin-of-transfer sequences on staphylococcal conjugative and mobilizable plasmids—who’s mimicking whom?”.
# T1: SmpO49 (Staphylococcus aureus plasmid pWBG749, UniProt UPI0001BEA96A 1-84)
# T1 sequence: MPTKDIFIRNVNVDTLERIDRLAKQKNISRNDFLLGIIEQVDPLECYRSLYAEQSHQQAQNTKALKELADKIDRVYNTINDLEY
# T2: SmpOUNa (plasmid pC02)
# T2 chain: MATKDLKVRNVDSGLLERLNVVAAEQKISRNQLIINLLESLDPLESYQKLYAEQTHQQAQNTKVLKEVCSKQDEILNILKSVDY
# T3: SmpO45 (Staphylococcus aureus plasmid pWBG745, UniProt UPI0001BEA8D3 1-84)
# T3 sequence: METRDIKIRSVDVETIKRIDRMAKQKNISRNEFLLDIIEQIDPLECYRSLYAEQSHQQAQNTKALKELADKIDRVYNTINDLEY
# T4: SmpOSep (Staphylococcus epidermidis VCU120)
# T4 chain: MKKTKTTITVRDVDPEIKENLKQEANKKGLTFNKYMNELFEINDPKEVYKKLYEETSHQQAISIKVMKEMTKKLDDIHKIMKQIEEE
# B1: ossA49-13 (dsDNA)
# DNA 1: TTTATGATATCAGTAT
# DNA 2: ATACTGATATCATAAA
# B2: OTUNa For/Rev_15 (dsDNA)
# DNA 1: TGGCTTCGCCAGATTACCCATTATAAAATG
# DNA 2: CATTTTATAATGGGTAATCTGGCGAAGCCA
# B3: ossA49-4 (dsDNA)
# DNA 1: TTTTTGATATCACTAT
# DNA 2: ATAGTGATATCAAAAA
# B4: ossA45-15 (dsDNA)
# DNA 1: ATTGTGGGGTCACTAT
# DNA 2: ATAGTGACCCCACAAT
# B5: ossA49-3 (dsDNA)
# DNA 1: TTAATGATATCACTAT
# DNA 2: ATAGTGATATCATTAA
# B6: ossA49-12 (dsDNA)
# DNA 1: TTTATGATATCTCTAT
# DNA 2: ATAGAGATATCATAAA
# B7: ossA49-2 (dsDNA)
# DNA 1: TATATGATATCACTAT
# DNA 2: ATAGTGATATCATATA
# B8: OT49.4 (dsDNA)
# DNA 1: GTTTTTATGATATCACTATGAAATGTCCTA
# DNA 2: TAGGACATTTCATAGTGATATCATAAAAAC
# B9: ossA49-14 (dsDNA)
# DNA 1: TTTATGATATCACAAT
# DNA 2: ATTGTGATATCATAAA
# B10: ossA45-14 (dsDNA)
# DNA 1: ATTGTGGGGTCACATT
# DNA 2: AATGTGACCCCACAAT
# B11: OTUNa For/Rev_14 (dsDNA)
# DNA 1: TTGAAATATCTGGCTTCGCCAGATTACCCA
# DNA 2: TGGGTAATCTGGCGAAGCCAGATATTTCAA
# B12: ossA49-15 (dsDNA)
# DNA 1: TTTATGATATCACTTT
# DNA 2: AAAGTGATATCATAAA
# B13: OT49.3 (dsDNA)
# DNA 1: GACACTAGGTGTTTTTATGATATCACTATG
# DNA 2: CATAGTGATATCATAAAAACACCTAGTGTC
# B14: ossA49-5 (dsDNA)
# DNA 1: TTTAAGATATCACTAT
# DNA 2: ATAGTGATATCTTAAA
# B15: ossA49-1 (dsDNA)
# DNA 1: ATTATGATATCACTAT
# DNA 2: ATAGTGATATCATAAT
# B16: ossA45-13 (dsDNA)
# DNA 1: ATTGTGGGGTCAGTTT
# DNA 2: AAACTGACCCCACAAT
# B17: ossA49 (dsDNA)
# DNA 1: TTTATGATATCACTAT
# DNA 2: ATAGTGATATCATAAA
# B18: ossA49-16 (dsDNA)
# DNA 1: TTTATGATATCACTAA
# DNA 2: TTAGTGATATCATAAA
# B19: OTUNa For/Rev_13 (dsDNA)
# DNA 1: TTTAAAACCCTTGAAATATCTGGCTTCGCC
# DNA 2: GGCGAAGCCAGATATTTCAAGGGTTTTAAA
# B20: ossA45-16 (dsDNA)
# DNA 1: ATTGTGGGGTCACTTA
# DNA 2: TAAGTGACCCCACAAT
# B21: OT49.10 (dsDNA)
# DNA 1: CTATCATTGTCCGATGATAGCAAATTCCCC
# DNA 2: GGGGAATTTGCTATCATCGGACAATGATAG
# B22: OT49.11 (dsDNA)
# DNA 1: CCGATGATAGCAAATTCCCCTTATGCTCTT
# DNA 2: AAGAGCATAAGGGGAATTTGCTATCATCGG
# B23: OT49.12 (dsDNA)
# DNA 1: GATGATAGCAAATTCCCCTTATGCTCTTAC
# DNA 2: GTAAGAGCATAAGGGGAATTTGCTATCATC
# Target: T1, SmpO49
# Experiment: SPR (ReDCaT); 150 mM NaCl; 10 mM HEPES, 3 mM EDTA, 0.05% Tween 20, NaCl 150 mM (SmpO49 screens), 300 mM (SmpO45, SmpO408, SmpOUNa screens) or 250 mM (Table S4); pH and temperature not stated; protein 1 uM; high values mean tight binding
# Details: protein: recombinant; tags: His6-TEV, cleaved; chain copies: 4
# In short: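 Tag-cleaved protein, expressed in E. coli BL21(DE3)pLysS and purified by nickel-affinity and size-exclusion chromatography, was screened on a Biacore T200 SA chip by reusable DNA capture. OriT oligonucleotides were captured at 1 μM on Fc2, with a control linker on Fc1. Protein at 1 μM was injected at 30 μl/min (60 s contact, 60 s dissociation) in 10 mM HEPES, 150 mM NaCl, 3 mM EDTA, 0.05% Tween 20. DNA binding is reported as %Rmax.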
row,Binder,binding signal [%Rmax]
1,B1,18.1 ± 1.02
2,B3,12.1 ± 1.41
3,B5,26.8 ± 1.8
4,B6,5.13 ± 0.452
5,B7,26.3 ± 1.74
6,B8,17 ± 0.325
7,B9,24.9 ± 1.06
8,B12,26.8 ± 1.07
9,B13,18.8 ± 0.402
10,B14,6.94 ± 0.948
11,B15,26.7 ± 1.94
12,B17,26 ± 1.13
13,B18,24.8 ± 1.07
14,B21,0.584 ± 0.045
15,B22,0.467 ± 0.033
16,B23,0.431 ± 0.0378

# Target: T2, SmpOUNa
# Experiment: SPR (ReDCaT); 300 mM NaCl; 10 mM HEPES, 3 mM EDTA, 0.05% Tween 20, NaCl 150 mM (SmpO49 screens), 300 mM (SmpO45, SmpO408, SmpOUNa screens) or 250 mM (Table S4); pH and temperature not stated; protein 1 uM; high values mean tight binding
# Details: protein: recombinant; tags: His6-TEV, cleaved; chain copies: 4
# In short: (§1)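 The running buffer was 10 mM HEPES, 300 mM NaCl, 3 mM EDTA, 0.05% Tween 20, and protein at 1 μM was injected at 30 μl/min for 60 s contact and 60 s dissociation. The protein had been expressed in E. coli BL21(DE3)pLysS, cleaved of its tag, and purified by nickel-affinity and size-exclusion chromatography. OriT oligonucleotides were captured at 1 μM on Fc2 of a Biacore T200 SA chip by reusable DNA capture, and a linker was captured on Fc1. Values are DNA binding expressed as %Rmax.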
row,Binder,binding signal [%Rmax]
1,B2,5.46 ± 0.605
2,B11,1.29 ± 0.0865
3,B19,2.14 ± 0.24

# Target: T3, SmpO45
# Experiment: as above
# Details: protein: recombinant; tags: His6-TEV, cleaved; chain copies: 4
# In short: as §1
row,Binder,binding signal [%Rmax]
1,B4,38.6 ± 1.09
2,B10,38.9 ± 1.1
3,B16,30.8 ± 1.19
4,B20,43.4 ± 1.14

# Target: T4, SmpOSep
# Experiment: SPR (ReDCaT); 250 mM NaCl; 10 mM HEPES, 3 mM EDTA, 0.05% Tween 20, NaCl 150 mM (SmpO49 screens), 300 mM (SmpO45, SmpO408, SmpOUNa screens) or 250 mM (Table S4); pH and temperature not stated; protein 1 uM; high values mean tight binding
# Details: protein: recombinant; tags: His6-TEV, cleaved; chain copies: 4
row,Binder,binding signal [%Rmax]
1,B17,1.2
